PubChem BioAssay (Tox21)
Records with an inconclusive call do not appear. Entries that show only a call come without a potency. Values without a mark were called inactive. Activity calls are given as the source filed them. Calls follow the shape of the dose curve; as a rule, active = well fitted inhibition curve with a large enough effect in the repeat runs; inconclusive = weak or mixed curves; inactive = no such curve, though single readings can be large or run the other way.

Target: Cytochrome P450 2C9 (Homo sapiens) (UniProt P11712)
Sequence (P11712 whole entry, looked up): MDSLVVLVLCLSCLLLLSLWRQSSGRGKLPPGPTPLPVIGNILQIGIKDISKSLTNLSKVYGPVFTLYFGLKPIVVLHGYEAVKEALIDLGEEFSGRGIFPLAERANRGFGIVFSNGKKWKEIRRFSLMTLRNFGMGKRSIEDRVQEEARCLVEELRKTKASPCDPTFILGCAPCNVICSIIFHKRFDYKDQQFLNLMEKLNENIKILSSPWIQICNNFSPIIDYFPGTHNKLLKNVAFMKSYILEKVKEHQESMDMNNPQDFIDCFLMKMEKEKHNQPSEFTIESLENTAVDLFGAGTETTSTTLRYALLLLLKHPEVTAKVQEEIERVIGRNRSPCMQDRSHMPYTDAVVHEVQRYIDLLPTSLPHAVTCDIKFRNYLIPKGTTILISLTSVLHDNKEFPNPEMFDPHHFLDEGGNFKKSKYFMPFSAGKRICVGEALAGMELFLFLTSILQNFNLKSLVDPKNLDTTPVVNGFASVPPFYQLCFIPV
Test: Cytochrome P450 Family 2 Subfamily C Member 9 (CYP2C9) small molecule antagonists: luciferase reporter qHTS assay (AID 1671198); also: nearly all actives have a fitted effect of over 50% in size
Details: P450-Glo CYP2C9 enzyme assay, luciferin luminescence; series mostly up to 115 µM
Procedure, shortened: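 CYP2C9 activity was measured with a P450-Glo proluciferin substrate. Enzyme–substrate mix was held with compound for 10 min at room temperature, then NADPH regeneration solution was added for 1 h at 37C. Luciferin product was read as luminescence.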
Potency is read from the fitted curve at half-maximal effect.

Structure (SMILES) | Potency | activity change, negative = inhibition
CC(C(=O)O)c1ccc2c(c1)Cc1cccnc1O2 (configuration not stated) | inactive | 
O=S(=O)(O)c1cc(Cl)c(Cl)cc1Cl | 31.7 µM (active) | 
C=CC(=O)NC(C)(C)C | inactive | 
C=CC(C)(O)CC/C=C(/C)CCC=C(C)C (configuration not stated) | 31.7 µM (active) | 
CCCCCO | inactive | 
Cc1ccc(Cl)c(OCC(O)CNC(C)(C)C)c1 (configuration not stated) | inactive | 
CCCCCCCCCCCCCCCCCCCl |  | -2.7% [at 10.5 µM]
C=C[Si]1(C)O[Si](C)(C=C)O[Si](C)(C=C)O[Si](C)(C=C)O1 (configuration not stated) | inactive | 
CCc1ccc(C(=O)C(C)CN2CCCCC2)cc1 (configuration not stated) | inactive | 
O=C(OCCOCCOCCOC(=O)c1ccccc1)c1ccccc1 | inactive | 
O=C(O)CCc1nc2ccccc2[nH]1 | inactive | 
CC(C)C/C=C(\C=O)c1ccccc1 | 35.6 µM (active) | 
c1ccc(CN(Cc2ccccc2)Cc2ccccc2)cc1 | 31.7 µM (active) | 
C[C@H](CN1CCCC1)C(=O)c1ccc(C(F)(F)F)cc1 | inactive | 
O=C(Cl)c1ccc(F)c(Cl)c1 | inactive | 
O=C1OC(=O)C2CC=CCC12 (configuration not stated) | inactive | 
CC(C)Oc1ccccc1O | inactive | 
c1ccc(-c2ccc(-c3ccccc3)cc2)cc1 |  | -16.3% [at 23.6 µM]
COC(=O)c1cc(Cl)ccc1[N+](=O)[O-] | inactive | 
O=C(O)c1ccc2c(c1)nc(C(=O)NC1CCN(C3CC3)CC1)n2Cc1cc(-c2ccc(Cl)s2)on1 |  | -6.17% [at 23.6 µM]
O=C(O)c1ccc2cc(O)ccc2c1 | inactive | 
N#Cc1ccc(CC(=O)c2cccc(C(F)(F)F)c2)cc1 | 35.6 µM (active) | 
Cc1ccc2ccccc2c1[N+](=O)[O-] | inactive | 
C[C@H]1C[C@H]2[C@@H]3CCC4=CC(=O)C=C[C@]4(C)[C@@]3(F)[C@@H](O)C[C@]2(C)[C@@]1(O)C(=O)COP(=O)(O)O | inactive | 
CO[C@@H]1[C@@H](O[C@@H]2O[C@H](C)[C@@H](O[C@H]3C[C@@](C)(O)[C@@H](O)[C@H](C)O3)[C@H](N(C)C)[C@H]2O)[C@@H](CC=O)C[C@@H](C)[C@@H](O[C@@H]2CC[C@H](N(C)C)[C@@H](C)O2)/C=C/C=C/C[C@@H](C)OC(=O)C[C@H]1OC(C)=O | inactive | 
O=C(N[C@@H](Cc1ccccc1)[C@@H](O)C(=O)N1C[C@@H](O)[C@@H](O)C1)c1cc2cc(Cl)ccc2[nH]1 | 35.6 µM (active) | 
O=[N+]([O-])c1ccc(Cl)cc1Cl | inactive | 
